Sfp PPTase inh: Sfp phosphopantetheinyl transferase inhibition; Q9F4F7; Biochemical Sfp PPTase activity, qHTS; Potency, µM, for inactives: largest response in the series, negative = inhibition, actives largely listed as inhibitors; 310,000 compounds, 3.5% hits; AID 1490;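 also: the enzyme is Sfp with the accession as filed and its product quenches rhodamine fluorescence; 0% = enzyme reaction without inhibitor and -100% = no enzyme wells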
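With Hepes-Na pH 7.6 buffer containing 10 mM MgCl2, Sfp (15 nM) modified BHQ-2-YbbR (12.5 uM) using rhodamine-CoA (5 uM). Two reads 30 minutes apart at 525/598 nm yielded each well's rate.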
HP1b binding inh: HP1-beta chromodomain-methylated histone interaction inhibition; AlphaScreen HP1-beta / biotin-H3K9me3 peptide binding; Potency, µM (highest dose often 114 µM), for inactives: at the top dose activity change, negative = inhibition, actives largely listed as inhibitors; 390,000 compounds, 0.56% hits; AID 540317; also: nearly all actives have a fitted effect of over 70% in size
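Compound inhibition of the preformed complex between 50 nM HP1-beta and 50 nM biotinylated H3K9me3 peptide was read by AlphaScreen. Buffer was PBS pH 7.4 with 0.01% Tween-20. Incubations ran 30 min at room temperature, with 10 ug/mL donor/acceptor beads.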
TDP1 block: blocks human tyrosyl-DNA phosphodiesterase 1; 350,000 compounds, 0.28% hits; Potency, µM (top dose mostly 130 µM), without a hit: top-dose activity change, negative = inhibition, usual class: inhibitors; recombinant TDP1, AlphaScreen DNA substrate cleavage; Q9NUW8; also: % is scaled to controls: 0 for no effect and ±100 for the full control effect; nearly all actives have a fitted effect of over 40% in size
Target sequence (Q9NUW8 whole entry, looked up): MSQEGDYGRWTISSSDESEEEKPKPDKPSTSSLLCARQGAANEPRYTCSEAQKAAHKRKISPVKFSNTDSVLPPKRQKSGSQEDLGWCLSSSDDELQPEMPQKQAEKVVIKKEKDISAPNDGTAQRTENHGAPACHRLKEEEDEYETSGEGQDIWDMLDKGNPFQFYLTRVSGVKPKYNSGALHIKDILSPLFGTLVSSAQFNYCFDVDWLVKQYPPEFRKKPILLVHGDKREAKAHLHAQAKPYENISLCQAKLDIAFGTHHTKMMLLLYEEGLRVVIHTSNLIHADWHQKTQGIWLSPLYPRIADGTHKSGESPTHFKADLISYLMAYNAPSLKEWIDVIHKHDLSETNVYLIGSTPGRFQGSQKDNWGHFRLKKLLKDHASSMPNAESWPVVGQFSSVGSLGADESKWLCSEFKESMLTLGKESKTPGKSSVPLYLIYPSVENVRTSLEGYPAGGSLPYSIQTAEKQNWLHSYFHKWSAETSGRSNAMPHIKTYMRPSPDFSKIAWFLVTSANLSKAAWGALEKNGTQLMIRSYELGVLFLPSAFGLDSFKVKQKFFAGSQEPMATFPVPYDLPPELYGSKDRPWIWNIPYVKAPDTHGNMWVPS
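Signal: AlphaScreen proximity between streptavidin donor and anti-FITC acceptor beads on intact substrate. Reaction: Tdp1 1 nM, substrate 15 nM final, 5 min RT after 15 min compound preincubation.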
G9a block: inhibitors of human histone lysine methyltransferase G9a | Q96KQ7 | AID 504332 | 350,000 compounds, 8.8% hits | Potency, µM (series often up to 102 µM), for the others: top-dose activity, negative = inhibition, actives largely listed as inhibitors | G9a H3K9 monomethylation, AlphaScreen, 2 h; also: % is scaled to controls: 0 for no effect and ±100 for the full control effect; nearly all actives have a fitted effect of over 75% in size
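Chemiluminescent proximity detection of H3K9 monomethylation, read after 10 min bead incubation in the dark. Reaction: 20 nM G9a, 500 nM biotin-H3K9 peptide, 20 uM SAM cofactor, 2 h, room temperature, following 15 min enzyme-compound preincubation.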
BAZ2B inh: inhibitors of human BAZ2B bromodomain; Q9UIF8; AlphaScreen BAZ2B-H3K14Ac peptide displacement; Potency, µM (titrated, usually from 114 µM), for the others: top-dose activity change, negative = inhibition, usual class: inhibitors; 360,000 compounds, 4.4% hits; also: % is scaled to controls: 0 for no effect and ±100 for the full control effect; nearly all actives have a fitted effect of over 60% in size
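BAZ2B (50 nM) with biotin-H3(5-23)K14Ac peptide (50 nM) in PBS pH 7.4, 0.01% Tween-20, preformed 30 min, then compound 30 min at room temperature; top concentration 110uM. AlphaScreen streptavidin donor/nickel chelate acceptor beads (10 ug/mL final), 20 min dark, signal read.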
JMJD2A Tudor inh: blocks the human JMJD2A Tudor domain; O75164; Potency, µM (series often up to 114 µM), without a hit: at the highest dose activity change, negative = inhibition, hits mostly inhibitors; 390,000 compounds, 4.4% hits; AlphaScreen JMJD2A-Tudor / H3K4me3 peptide binding; also: % is scaled to controls: 0 for no effect and ±100 for the full control effect; nearly all actives have a fitted effect of over 50% in size
The depositor's hits bear a star; ? = inconclusive; . = not tested or not shown; ! = a repeat was not active; [ ] = remark or other dose. Most compounds without a hit are left out; they make up all but 12% or so of the library. Calls follow the shape of the dose curve; as a rule, active = well fitted curve in the direction sought with a large enough effect; inconclusive = small, poorly fitted or top-dose-only effect, or another doubt; inactive = no such curve, though single readings can be large; an effect the other way counts as inactive or inconclusive. Potency is read from the fitted curve at half-maximal effect.

SMILES	Sfp PPTase inh	HP1b binding inh	TDP1 block	G9a block	BAZ2B inh	JMJD2A Tudor inh
Cc1ccc(CNC(=O)c2ccc(-n3c(C)cc4c3CCCC4)cc2)cc1	.	10%	1%	-25%[59 µM]	-12%	-27%
O=[N+]([O-])c1cccnc1-n1cnc2ccccc21	10µM*	21%	0%	45µM*	-11%	-6%
O=c1cc(CCc2ccccc2)oc2cccc(O)c12	.	131%	.	.	.	68%
O=C(COc1cccc2cccnc12)NNC(=O)Nc1ccccc1	9%	31%	0%	-1%	-29%	-8%
COc1ccc2c(c1)c(C(=O)CN1CCc3ccccc3C1)c(C)n2C	4%	26%	8%	45µM*	-5%	?
O=C(O)c1ccc(CSc2nnc(-c3ccco3)o2)cc1	7%	41%	-3%	-24%	12%	-9%
O=C(Nc1ccc(Br)cc1Cl)c1cnccn1	16%	11%	5%	-10%[59 µM]	-7%	50µM*
CCO/C(C)=C1\N=C(c2ccc(Cl)cc2)OC1=O	22%	34%	1%	45µM*	-6%[57.1 µM]	-19%
Cc1cc(N2CCN(c3cccc(C(F)(F)F)c3)CC2)n2nc(-c3ccccc3C)nc2n1	.	14%	7%	-4%[59 µM]	-18%	-23%
O=S(=O)(Nc1ccc2c(c1)nc1n2CCN(Cc2ccccc2)C1)c1ccccc1	-11%	12%	6%	?	20%	-33%
O=C1CSC(=S)N1/N=C/C=C/c1ccccc1	-8%	?	8%	40µM*	?	?
CCOc1ccc(S(=O)(=O)NC(Cc2c[nH]c3ccccc23)C(=O)O)cc1 (centres undefined)	8%	24%	.	-18%	-13%	-23%
CC(C)(C)C1CCC(OCC(O)CN2CCN(c3ccccn3)CC2)CC1 (centres undefined)	5%	24%	5%	32µM*	?	?
COc1ccc(-c2cn3cc(C)ccc3n2)cc1Br	-18%	0%	3%	20%	-10%	-3%
CC(=O)C1=C(O)C(=O)N(Cc2ccco2)C1c1ccc(F)cc1 (centres undefined)	45µM*	25%	?	?	-15%	-19%
CC(C)C[C@@H](CN)NC(=O)c1nc[nH]c1C(=O)N[C@@H](C)C(=O)CNC[C@H](C)NC(=O)c1nc[nH]c1C(=O)N[C@@H](CC(C)C)C(=O)O	.	51%	.	.	.	50µM*
Cn1c(=O)c2cc(C(=O)N3CCN(c4cccc(C(F)(F)F)c4)CC3)sc2c2ccccc21	.	4%	5%	-2%[59 µM]	.	-23%
CN(C)c1ccc(CNC(=O)c2cnc3sc(N4CCCCCC4)nn3c2=O)cc1	.	-11%	7%	-10%[59 µM]	-11%	-6%
O=C(O)c1ccc(N/N=C/c2ccc3c(c2)OCO3)cc1	-1%	22%	4%	.	-22%	-16%
CCCn1c(C)cc(/C=C(\C#N)C(=O)OCC(=O)N(CC)c2c(N)n(Cc3ccccc3)c(=O)[nH]c2=O)c1C	.	6%	.	.	.	-17%
NC(=O)C1CCN(Cc2nc3cc(Cl)ccc3c(=O)[nH]2)CC1	-7%	2%	-2%	7%[59 µM]	5%	-22%
NC(=O)COC(=O)C12CC3CC(CC(O)(C3)C1)C2	17%	-5%	-2%	-35%	-11%	-35%[57.1 µM]
Cc1ccc2nc(NC(=S)NC(=O)c3cccs3)sc2c1	13%	-5%	5%	20%	-5%	?
Fc1cccc(CN2CCCCCCC2)c1	-17%	?	-11%	13µM*	?	2µM*
O=C(NCCCn1ccnc1)C(Cc1ccccc1)N1C(=O)c2ccccc2C1=O (centres undefined)	56µM*	21%	8%	-45%[12.7 µM]	?	4%[57.1 µM]
SMILES	Sfp PPTase inh	HP1b binding inh	TDP1 block	G9a block	BAZ2B inh	JMJD2A Tudor inh
COc1cccc(C(=O)C[n+]2ccccc2/C=N/O)c1	-3%	43%	13%	50µM*	-25%	-2%
COC(=O)c1ccc(/C=N/Nc2nc(-c3ccc(Cl)cc3Cl)cs2)cc1	10%	.	6%	50µM*	-36%	.
N#C/C(=N/Nc1ccc([N+](=O)[O-])cc1)C(=N)N1CCCCC1	-15%	?	9%	?	35µM*	56µM*
CC1=CC(c2ccccc2)n2nc(N3C(=O)C4CC=CCC4C3=O)nc2N1 (centres undefined)	9%	23%	0%	25µM*	-35%	-33%
CCOC(=O)N1CCN(S(=O)(=O)c2ccc(C(=O)N(CCN(CC)CC)c3nc4c(C)cccc4s3)cc2)CC1	-3%	-11%	9%	50µM*	?	?
O=C(Nc1ccc(S(=O)(=O)Nc2nccs2)cc1)c1cc(-c2ccccc2)nc2ccccc12	4%	?	11%	7.9µM*	?	32µM*
Cc1cc(C)nc(NS(=O)(=O)c2ccc(NC(=S)NC(=O)c3cccnc3)cc2)n1	40µM*	-2%	3%	50µM*	-17%	-16%
CS(=O)(=O)N(CC(=O)N1CCN(c2ccccc2)CC1)C1CCCCC1	17%	-15%	4%	14%[59 µM]	8%	50µM*
COC(=O)NC(NC(=S)Nc1ccccc1OC)C(Cl)(Cl)Cl (centres undefined)	-17%	41%	3%	16µM*	7%	-12%
C[C@H]1Cc2c(-c3ccccc3)nc3c(c2CO1)CN(C(=O)Nc1cccc(C#N)c1)CC3	17%	.	6%[12.3 µM]	.	.	.
CCOC(=O)c1c(NC(=O)COc2ccccc2Br)sc2c1CCCCC2	.	-6%	1%[2.28 µM]	10µM*	14%	-5%
CC(C)c1ccc(/C=C2\SC(=S)N(CC(=O)NCCCN3CCOCC3)C2=O)cc1	-29%	?	.	79µM*	32µM*	?
CC(=O)Nc1cccc(NC(=O)C2C3C=CC(C3)C2C(=O)O)c1 (centres undefined)	-51%	43%	.	8%	-7%	-2%
O=C(O)c1cn(-c2ccccc2)nc1-c1ccc(F)cc1	15%	21%[57 µM]	6%	13%[59 µM]	-15%	-12%
CCCS(=O)(=O)N1CCN(CC2CC=CCC2)CC1 (centres undefined)	-23%	-55%	-6%	7.1µM*	56µM*	0.89µM*
Cc1ccc(-c2nnn(CC(=O)N(c3cccc(F)c3)C(C(=O)NC(C)(C)C)c3ccco3)n2)o1 (centres undefined)	-17%	27%	6%	50µM*	-27%	-13%
CCOC(=O)c1c(Nc2ccc(C)cc2)nnc(-c2ccccc2)c1-c1ccccc1	.	-18%	.	2.2µM*	?	?
O=C(CNCc1ccccc1)NC1C2CC3CC(C2)CC1C3 (centres undefined)	?	71%	.	26%[0.501 µM]	-29%	-8%
CC(=O)OC[C@H]1O[C@@H](n2ncc(=O)[nH]c2=O)[C@H](OC(C)=O)[C@@H]1OC(C)=O	9%	27%	5%	-15%[59 µM]	-17%	-2%
CCOc1cc(N2CCOCC2)c(OCC)cc1NC(=O)CSc1ncccn1	0%	-25%	1%	40µM*	-27%	-18%
CC(C)CCn1c(=O)c2sccc2n2c(CCCC(=O)NCc3ccc(F)cc3)nnc12	.	50%	8%	-20%[59 µM]	-12%	-11%
O=C(CC1C(=O)OCCN1Cc1ccccc1)Nc1cccc(Cl)c1 (centres undefined)	.	51%	5%	?	-4%	1%
